Reference: PubChem BioAssay

assay: inhibitors of PAF-induced NFkB signaling in CF airway cells, dose response, cell-based, uHTS hits, panel, cytotoxicity readout (AID 624344); conditions: CF bronchial epithelial cells, PAF-induced NFkB reporter inhibition, with PAF, run 2; at 79 µM (top of the series) unless noted

Row | Compound | inhibition
1 | NC(=O)N/N=C/c1c(Sc2nnnn2-c2ccccc2)nc2ccccn2c1=O | 105%
2 | Cn1nnnc1Sc1ncnc2scc(-c3ccc[nH]3)c12 | 61.6%
3 | COc1ccc2cc(C(N)=O)c(=Nc3ccc(C)cc3)oc2c1 | 75.7%
4 | CC(C)Nc1ncnc2ccc(Br)cc12 | 104%
5 | O=C(Nc1nc2ccc(F)cc2s1)C1CCN(S(=O)(=O)c2cc([N+](=O)[O-])ccc2Cl)CC1 | 112%
6 | COc1cccc(NC(=O)Nc2nnc(CC(=O)NCc3ccccc3)s2)c1 | 83.7%
